Experimental data: the supplement of paper PMC10849652
About 7,900 targets were measured; listed, in parts, are those with a hit and a random draw of the rest. About 0.6% of all pairs of compound and target were hits. Values without a mark were called inactive.

How the values were obtained:
Assay in all cases: log2 fold change, soluble protein after heating vs DMSO (PISA); higher = thermal stabilisation; K562 cells, 10 uM, 30 min; active = over 0.2 and 3.5 SD of the protein, either way, in both replicates (recomputed)
[1] = compound: COC1=CC=C(C=C1)CN2C=CC3=C2C=C(C=C3)C(=O)NO
Outline: (§1)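 Values are thermal stability changes relative to control samples and are taken from duplicates. They are stated as log2 fold changes. Before quantification by TMTpro 16plex LC-MS/MS with equalised channel sums, K562 cells at 2×10^6 cells/mL were treated with 10 μM compound for 30 min, heated in aliquots for 3 min across 48°C-58°C, pooled, extracted in PBS with 0.5% NP-40 at 4°C, and centrifuged at 21,000xg for 90 min to give the soluble supernatant.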

filanesib = compound: CON(C)C(=O)N1N=C(c2cc(F)ccc2F)S[C@@]1(CCCN)c1ccccc1 [filanesib]
Outline: as §1

zotarolimus = compound: CO[C@H]1C[C@@H]2CC[C@@H](C)[C@@](O)(O2)C(=O)C(=O)N2CCCC[C@H]2C(=O)O[C@H]([C@H](C)C[C@@H]2CC[C@H](n3cnnn3)[C@H](OC)C2)CC(=O)[C@H](C)/C=C(\C)[C@@H](O)[C@@H](OC)C(=O)[C@H](C)C[C@H](C)/C=C/C=C/C=C/1C [zotarolimus]
Outline: as §1

idasanutlin = compound: COc1cc(C(=O)O)ccc1NC(=O)[C@@H]1N[C@@H](CC(C)(C)C)[C@](C#N)(c2ccc(Cl)cc2F)[C@H]1c1cccc(Cl)c1F [idasanutlin]
Outline: as §1

alisertib = compound: COc1cc(Nc2ncc3c(n2)-c2ccc(Cl)cc2C(c2c(F)cccc2OC)=NC3)ccc1C(=O)O [alisertib]
Outline: as §1

[2] = compound: COc1cc2nc(-c3cc(F)ccc3O)nc(N[C@@H]3CNC[C@H]3C(C)(C)O)c2cc1OC
Outline: as §1

gefitinib = compound: COc1cc2ncnc(Nc3ccc(F)c(Cl)c3)c2cc1OCCCN1CCOCC1 [gefitinib]
Outline: as §1

[3] = compound: COc1cccc2cc(-c3nc([C@H]4CC[C@H](C(=O)O)CC4)n4ncnc(N)c34)[nH]c12
Outline: as §1

lapatinib = compound: CS(=O)(=O)CCNCc1ccc(-c2ccc3ncnc(Nc4ccc(OCc5cccc(F)c5)c(Cl)c4)c3c2)o1 [lapatinib]
Outline: as §1

pictilisib = compound: CS(=O)(=O)N1CCN(Cc2cc3nc(-c4cccc5[nH]ncc45)nc(N4CCOCC4)c3s2)CC1 [pictilisib]
Outline: as §1

[4] = compound: CS(=O)(=O)c1ccc(-c2cnc(N)c(C(=O)Nc3ccccc3)n2)cc1
Outline: as §1

crizotinib = compound: C[C@@H](Oc1cc(-c2cnn(C3CCNCC3)c2)cnc1N)c1c(Cl)ccc(F)c1Cl [crizotinib]
Outline: as §1

[5] = compound: C[C@@H]1COCCN1C2=NC(=NC(=C2)C3(CC3)S(=O)(=O)C)C4=C5C=CNC5=CC=C4
Outline: as §1

[6] = compound: C[C@H](C1=CC=C(C=C1)C(=O)NC2=C3C=CNC3=NC=C2)N
Outline: as §1

duvelisib = compound: C[C@H](Nc1ncnc2nc[nH]c12)c1cc2cccc(Cl)c2c(=O)n1-c1ccccc1 [duvelisib]
Outline: as §1

gandotinib = compound: Cc1cc(Nc2cc(CN3CCOCC3)c3nc(C)c(Cc4ccc(Cl)cc4F)n3n2)n[nH]1 [gandotinib]
Outline: as §1

tozasertib = compound: Cc1cc(Nc2cc(N3CCN(C)CC3)nc(Sc3ccc(NC(=O)C4CC4)cc3)n2)n[nH]1 [tozasertib]
Outline: as §1

[7] = compound: Cc1cc(SCc2sc(-c3ccc(C(F)(F)F)cc3)nc2C)ccc1OCC(=O)O
Outline: as §1

doramapimod = compound: Cc1ccc(-n2nc(C(C)(C)C)cc2NC(=O)Nc2ccc(OCCN3CCOCC3)c3ccccc23)cc1 [doramapimod]
Outline: as §1

ispinesib = compound: Cc1ccc(C(=O)N(CCCN)[C@@H](c2nc3cc(Cl)ccc3c(=O)n2Cc2ccccc2)C(C)C)cc1 [ispinesib]
Outline: as §1

Chain of UniProt P61586 (P61586 whole entry, looked up): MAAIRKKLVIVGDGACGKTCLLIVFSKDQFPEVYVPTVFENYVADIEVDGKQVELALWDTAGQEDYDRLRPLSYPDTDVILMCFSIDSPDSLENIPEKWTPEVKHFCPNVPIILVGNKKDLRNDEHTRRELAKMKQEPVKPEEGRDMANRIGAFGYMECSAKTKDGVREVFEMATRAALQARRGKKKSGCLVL
Chain of UniProt Q96EV2 (Q96EV2 whole entry, looked up): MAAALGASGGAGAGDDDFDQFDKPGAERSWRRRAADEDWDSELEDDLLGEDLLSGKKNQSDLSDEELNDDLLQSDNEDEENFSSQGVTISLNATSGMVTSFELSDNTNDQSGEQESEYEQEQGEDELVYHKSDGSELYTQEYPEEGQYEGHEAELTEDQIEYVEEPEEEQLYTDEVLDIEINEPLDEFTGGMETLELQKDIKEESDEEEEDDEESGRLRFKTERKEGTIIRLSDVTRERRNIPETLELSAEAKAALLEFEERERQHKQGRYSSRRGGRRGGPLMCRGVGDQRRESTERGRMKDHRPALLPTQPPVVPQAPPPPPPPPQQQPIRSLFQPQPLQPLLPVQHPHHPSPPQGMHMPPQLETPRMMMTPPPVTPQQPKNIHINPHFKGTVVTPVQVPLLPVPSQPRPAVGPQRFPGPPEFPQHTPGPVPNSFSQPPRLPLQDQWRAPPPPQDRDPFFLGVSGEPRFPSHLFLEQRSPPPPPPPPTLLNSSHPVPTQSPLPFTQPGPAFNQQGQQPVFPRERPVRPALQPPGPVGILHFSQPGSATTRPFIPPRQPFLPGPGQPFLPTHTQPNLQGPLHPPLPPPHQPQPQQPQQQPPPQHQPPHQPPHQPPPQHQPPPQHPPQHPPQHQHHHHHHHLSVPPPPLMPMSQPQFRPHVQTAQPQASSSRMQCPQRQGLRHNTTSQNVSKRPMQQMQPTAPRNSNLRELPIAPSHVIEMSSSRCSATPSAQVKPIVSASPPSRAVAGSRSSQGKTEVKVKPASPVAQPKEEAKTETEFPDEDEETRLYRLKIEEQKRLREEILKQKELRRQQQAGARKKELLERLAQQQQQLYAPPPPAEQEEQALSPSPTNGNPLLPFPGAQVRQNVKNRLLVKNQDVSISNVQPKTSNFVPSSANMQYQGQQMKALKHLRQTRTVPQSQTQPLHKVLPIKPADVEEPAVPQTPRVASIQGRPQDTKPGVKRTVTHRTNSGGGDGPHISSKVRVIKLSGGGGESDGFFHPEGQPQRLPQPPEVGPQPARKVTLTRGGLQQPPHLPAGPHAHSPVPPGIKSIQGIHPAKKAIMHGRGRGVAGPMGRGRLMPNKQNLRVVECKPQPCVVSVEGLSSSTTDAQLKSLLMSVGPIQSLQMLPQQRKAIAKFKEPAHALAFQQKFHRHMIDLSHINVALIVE
Chain of UniProt Q9H2M9 (Q9H2M9 whole entry, looked up): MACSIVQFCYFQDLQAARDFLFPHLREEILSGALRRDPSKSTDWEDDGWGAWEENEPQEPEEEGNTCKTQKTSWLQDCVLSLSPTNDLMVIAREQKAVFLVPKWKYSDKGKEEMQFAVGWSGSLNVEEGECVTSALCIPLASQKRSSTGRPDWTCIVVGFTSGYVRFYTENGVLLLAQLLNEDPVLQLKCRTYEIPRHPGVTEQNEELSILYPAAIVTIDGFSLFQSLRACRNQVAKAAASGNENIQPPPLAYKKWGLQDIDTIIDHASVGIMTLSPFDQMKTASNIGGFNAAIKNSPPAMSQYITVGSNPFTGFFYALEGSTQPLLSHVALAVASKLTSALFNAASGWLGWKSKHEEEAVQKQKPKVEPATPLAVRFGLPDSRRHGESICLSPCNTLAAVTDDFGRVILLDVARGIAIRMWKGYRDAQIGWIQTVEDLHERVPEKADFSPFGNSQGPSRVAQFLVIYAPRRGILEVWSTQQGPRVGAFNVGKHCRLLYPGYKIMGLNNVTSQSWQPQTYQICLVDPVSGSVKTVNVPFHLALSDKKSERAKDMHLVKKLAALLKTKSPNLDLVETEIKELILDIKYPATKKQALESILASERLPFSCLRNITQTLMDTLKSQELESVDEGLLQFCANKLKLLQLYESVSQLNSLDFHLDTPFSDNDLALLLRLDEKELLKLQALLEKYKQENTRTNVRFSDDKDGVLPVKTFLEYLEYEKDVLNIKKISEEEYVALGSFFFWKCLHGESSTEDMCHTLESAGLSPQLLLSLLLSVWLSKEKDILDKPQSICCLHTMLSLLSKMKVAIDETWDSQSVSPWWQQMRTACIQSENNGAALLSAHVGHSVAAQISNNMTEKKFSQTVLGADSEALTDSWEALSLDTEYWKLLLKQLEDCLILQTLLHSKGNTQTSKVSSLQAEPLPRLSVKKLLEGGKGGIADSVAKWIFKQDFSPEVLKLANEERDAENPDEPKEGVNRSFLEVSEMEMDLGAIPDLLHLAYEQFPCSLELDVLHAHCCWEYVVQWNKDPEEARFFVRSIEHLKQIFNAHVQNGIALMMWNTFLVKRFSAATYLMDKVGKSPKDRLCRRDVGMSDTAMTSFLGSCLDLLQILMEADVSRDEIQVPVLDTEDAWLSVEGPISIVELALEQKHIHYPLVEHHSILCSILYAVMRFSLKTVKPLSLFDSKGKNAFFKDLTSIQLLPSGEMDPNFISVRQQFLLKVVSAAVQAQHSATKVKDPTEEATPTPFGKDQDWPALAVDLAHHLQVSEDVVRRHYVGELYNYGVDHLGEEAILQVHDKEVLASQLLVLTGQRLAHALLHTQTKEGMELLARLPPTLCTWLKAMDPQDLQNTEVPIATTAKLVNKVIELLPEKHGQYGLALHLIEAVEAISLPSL
Chain of UniProt Q8N122 (Q8N122 whole entry, looked up): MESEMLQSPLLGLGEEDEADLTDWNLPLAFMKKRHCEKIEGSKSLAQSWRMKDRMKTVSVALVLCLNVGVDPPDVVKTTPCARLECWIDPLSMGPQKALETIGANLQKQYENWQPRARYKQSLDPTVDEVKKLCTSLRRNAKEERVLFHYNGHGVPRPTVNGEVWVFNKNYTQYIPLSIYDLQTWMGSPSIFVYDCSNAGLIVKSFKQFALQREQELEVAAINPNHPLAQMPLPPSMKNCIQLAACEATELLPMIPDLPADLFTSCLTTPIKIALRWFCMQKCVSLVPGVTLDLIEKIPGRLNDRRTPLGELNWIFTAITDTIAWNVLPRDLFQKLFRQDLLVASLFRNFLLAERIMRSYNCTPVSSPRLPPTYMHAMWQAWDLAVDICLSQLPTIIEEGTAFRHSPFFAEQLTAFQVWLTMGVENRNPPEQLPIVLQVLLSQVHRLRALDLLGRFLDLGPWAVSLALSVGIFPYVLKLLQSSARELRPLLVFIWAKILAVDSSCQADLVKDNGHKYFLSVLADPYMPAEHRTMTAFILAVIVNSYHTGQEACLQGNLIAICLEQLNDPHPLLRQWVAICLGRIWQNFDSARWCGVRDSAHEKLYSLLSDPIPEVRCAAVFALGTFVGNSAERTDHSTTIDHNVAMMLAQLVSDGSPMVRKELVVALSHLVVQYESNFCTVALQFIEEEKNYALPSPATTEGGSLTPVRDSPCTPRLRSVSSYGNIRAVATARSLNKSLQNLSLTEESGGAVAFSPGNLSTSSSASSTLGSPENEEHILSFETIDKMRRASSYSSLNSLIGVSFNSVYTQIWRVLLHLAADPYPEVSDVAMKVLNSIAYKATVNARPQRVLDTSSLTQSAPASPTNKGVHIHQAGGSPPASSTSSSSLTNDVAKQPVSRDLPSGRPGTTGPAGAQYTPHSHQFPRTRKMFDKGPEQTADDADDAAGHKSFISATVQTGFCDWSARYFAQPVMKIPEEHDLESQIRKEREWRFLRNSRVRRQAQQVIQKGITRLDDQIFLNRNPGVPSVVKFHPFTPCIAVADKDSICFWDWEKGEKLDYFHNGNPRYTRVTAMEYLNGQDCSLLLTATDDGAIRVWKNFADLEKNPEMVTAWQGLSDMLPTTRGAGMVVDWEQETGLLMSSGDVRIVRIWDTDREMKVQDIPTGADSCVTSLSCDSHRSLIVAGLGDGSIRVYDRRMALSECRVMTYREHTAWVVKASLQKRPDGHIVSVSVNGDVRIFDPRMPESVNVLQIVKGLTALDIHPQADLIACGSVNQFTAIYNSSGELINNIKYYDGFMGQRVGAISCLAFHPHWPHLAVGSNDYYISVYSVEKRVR
Chain of UniProt Q8IZQ5 (Q8IZQ5 whole entry, looked up): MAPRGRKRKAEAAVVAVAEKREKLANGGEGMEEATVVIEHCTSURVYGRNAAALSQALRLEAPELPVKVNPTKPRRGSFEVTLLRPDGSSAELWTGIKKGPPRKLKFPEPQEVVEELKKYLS
Chain of UniProt Q9NSI8 (Q9NSI8 whole entry, looked up): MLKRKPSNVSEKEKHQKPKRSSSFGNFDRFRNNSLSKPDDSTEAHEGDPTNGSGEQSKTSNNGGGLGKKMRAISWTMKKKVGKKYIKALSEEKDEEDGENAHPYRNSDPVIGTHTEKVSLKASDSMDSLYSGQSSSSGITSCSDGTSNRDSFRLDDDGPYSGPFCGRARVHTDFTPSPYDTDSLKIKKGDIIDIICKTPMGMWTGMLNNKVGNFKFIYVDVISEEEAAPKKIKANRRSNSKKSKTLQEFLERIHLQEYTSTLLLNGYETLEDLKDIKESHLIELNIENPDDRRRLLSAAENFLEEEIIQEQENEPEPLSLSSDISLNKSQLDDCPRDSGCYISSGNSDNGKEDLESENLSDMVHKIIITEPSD
Chain of UniProt Q99643 (Q99643 whole entry, looked up): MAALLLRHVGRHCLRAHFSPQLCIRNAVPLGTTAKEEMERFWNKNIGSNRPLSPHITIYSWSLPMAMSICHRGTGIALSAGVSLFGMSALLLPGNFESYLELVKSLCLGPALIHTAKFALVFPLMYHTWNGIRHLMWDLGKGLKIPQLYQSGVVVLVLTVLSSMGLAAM

| Target | log2 fold change [1] | log2 fold change (filanesib) | log2 fold change (zotarolimus) | log2 fold change (idasanutlin) | log2 fold change (alisertib) | log2 fold change [2] | log2 fold change (gefitinib) | log2 fold change [3] | log2 fold change (lapatinib) | log2 fold change (pictilisib) | log2 fold change [4] | log2 fold change (crizotinib) | log2 fold change [5] | log2 fold change [6] | log2 fold change (duvelisib) | log2 fold change (gandotinib) | log2 fold change (tozasertib) | log2 fold change [7] | log2 fold change (doramapimod) | log2 fold change (ispinesib) |
| --- | --- | --- | --- | --- | --- | --- | --- | --- | --- | --- | --- | --- | --- | --- | --- | --- | --- | --- | --- | --- |
| SDHC (UniProt Q99643) | 0.088 | 0.088 | 0.094 | -0.238 | 0.023 | -0.107 | 0.042 | 0.04 | -0.081 | -0.006 | -0.304 | 0.08 | 0.457 (active) | -0.045 | 0.155 | -0.023 | 0.042 | -0.111 | -0.086 | 0.047 |
| SAMSN1 isoform 3 (UniProt Q9NSI8) | 0.013 | -0.021 | 0.034 | -0.026 | 0.007 | -0.001 | 0.007 | -0.029 | -0.009 | -0.001 | 0.024 | -0.082 | 0.043 | -0.027 | 0.006 | -0.077 | -0.013 | 0.019 | -0.052 | -0.069 |
| RAD50 isoform 2 (UniProt Q92878) | -0.002 | 0.008 | 0.036 | -0.016 | 0 | 0.002 | 0.031 | 0.007 | -0.002 | 0.02 | 0.031 | 0.064 | 0.044 | -0.039 | 0.02 | -0.017 | 0.029 | 0.021 | -0.023 | 0.033 |
| RAC1 (UniProt P63000) | 0.474 (active) | -0.118 | 0.044 | 0.003 | -0.066 | 0.02 | 0.039 | 0.006 | 0.004 | -0.094 | -0.094 | 0 | -0.04 | -0.06 | 0.001 | -0.037 | 0.065 | -0.044 | 0.112 | 0.024 |
| RBM33 (UniProt Q96EV2) | 0.134 | 0.013 | 0.03 | 0.042 | -0.031 | -0.078 | 0.035 | -0.028 | 0.008 | -0.044 | -0.01 | 0.058 | -0.063 | -0.077 | 0.016 | 0.03 | -0.019 | 0.043 | -0.022 | -0.085 |
| SELENOH (UniProt Q8IZQ5) | 0.204 | -0.077 | 0.035 | 0.02 | -0.27 | -0.114 | -0.028 | -0.038 | 0.08 | -0.074 | -0.19 | 0 | -0.014 | -0.022 | -0.101 | -0.12 | -0.008 | -0.051 | -0.018 | 0.036 |
| RHOA (UniProt P61586) | 0.284 (active) | -0.012 | -0.054 | 0.1 | -0.085 | -0.118 | 0.036 | -0.012 | 0.036 | -0.178 | 0.028 | 0.098 | -0.317 | -0.101 | -0.066 | 0.022 | -0.024 | -0.035 | -0.082 | 0.219 |
| RPTOR (UniProt Q8N122) | 0.042 | -0.077 | -0.194 | -0.066 | -0.054 | -0.056 | 0.007 | -0.072 | 0.028 | -0.022 | 0.012 | -0.188 | -0.031 | 0.033 | 0.045 | -0.115 | 0 | 0.01 | -0.009 | -0.114 |
| RAB3GAP2 (UniProt Q9H2M9) | 0 | 0.049 | 0.101 | 0.01 | -0.056 | 0.009 | 0.017 | -0.103 | 0.038 | -0.027 | 0.019 | -0.064 | -0.024 | 0.213 | -0.046 | 0.003 | 0.048 | 0.119 | 0.046 | -0.097 |
| SCAF11 (UniProt Q99590) | 0.365 | 0.141 | -0.029 | 0.054 | -0.1 | -0.028 | -0.013 | -0.071 | 0.156 | -0.382 | 0.021 | -0.06 | -0.069 | 0.229 | -0.069 | 0.543 | -0.037 | -0.106 | -0.05 | -0.012 |
| RPS15 (UniProt P62841) | 0.086 | 0.192 | -0.082 | 0.049 | -0.107 | 0.027 | 0.008 | -0.147 | -0.01 | -0.054 | 0.032 | 0 | -0.174 | 0.45 (active) | -0.078 | 0.137 | -0.071 | -0.045 | 0.032 | -0.003 |
| SASH1 (UniProt O94885) | -0.059 | -0.074 | -0.04 | -0.05 | 0.009 | -0.161 | 0.015 | -0.015 | -0.013 | 0.073 | 0.023 | -0.122 | -0.077 | -0.024 | 0.032 | -0.028 | 0.088 | 0.198 | -0.031 | -0.116 |
